According to PubChem BioAssay AID1159554 (Broad Institute, 2015):
Among all 94,000 compounds or so, about 2,100 (2.2%) were called active. No stated cut-off is given here; in the data, active means activity change below about -80%; inconclusive means no clear call, values can overlap the other calls; inactive means above that. The entries come from a sample that favours actives as a whole.

Assay: P. falciparum Dd2 growth inhibitors, primary screen, SYBR Green fluorescence, single dose replicates (AID 1159554)
Conditions: 72 h, at 10 µM, active compounds read low

Activity change, inactive:
CC(=O)N(C)C[C@H]1Oc2cc(C#Cc3ccccc3F)ccc2S(=O)(=O)N([C@H](C)CO)C[C@@H]1C -24.1%
CCCNC(=O)N1C[C@H](C)[C@@H](OC)CN(C)C(=O)c2ccc(NC(=O)CC)cc2OC[C@@H]1C 52.7%
C[C@H](CO)N1C[C@H](C)[C@H](CN(C)CC2CCCCC2)Oc2ccc(NC(=O)CCCCCC(=O)Nc3ccccc3N)cc2CC1=O -32.3%
COc1cccc(-c2cn(CC[C@@H]3CC[C@@H](NC(C)=O)[C@@H](CO)O3)nn2)c1 -3.98%
COc1ccc2c3c(n(C)c2c1)[C@H](CO)NCC31CN(Cc2cc(F)ccc2F)C1 23%
COc1cccc(C#Cc2cnc3c(c2)C(=O)N([C@@H](C)CO)C[C@H](C)[C@@H](CN(C)C(C)=O)O3)c1 -15.1%
COCC(=O)Nc1ccc2c(c1)C(=O)N(C)C[C@@H](OC)[C@@H](C)CN(C(=O)Cc1ccccn1)[C@@H](C)CO2 -33.6%
COc1ccc2c3c(n(C)c2c1)[C@@H](CO)N(Cc1ccccc1)CC31CN(C(=O)C2CC2)C1 -20.3%
COc1ccc2c3c([nH]c2c1)[C@@H](CO)N(Cc1ccccc1F)CC31CN(C(=O)C2CC2)C1 -48%
C[C@@H]1CN([C@@H](C)CO)C(=O)c2cc(NS(=O)(=O)c3cccs3)ccc2O[C@@H](C)CCCCO[C@@H]1CN(C)C(=O)NC1CCCCC1 -14%
C[C@@H]1CN([C@@H](C)CO)C(=O)c2cccc(NC(=O)c3ccc(-c4nccs4)cc3)c2O[C@@H]1CN(C)Cc1ccncc1 -15.6%
CC(C)NC(=O)Nc1cccc2c1O[C@H](CN(C)CC1CCCCC1)[C@H](C)CN([C@H](C)CO)C2=O -26.3%
C[C@H](CO)N1C[C@H](C)[C@@H](CN(C)Cc2ccc3c(c2)OCO3)OCCCC[C@H](C)Oc2ccc(NC(=O)Nc3ccc(C(F)(F)F)cc3)cc2C1=O -41.8%
CO[C@H]1CN(C)C(=O)c2cc(NC(=O)Nc3cccc(F)c3)ccc2OC[C@H](C)N(C(C)=O)C[C@H]1C -27.3%
C[C@H]1CN([C@@H](C)CO)C(=O)c2cccc(NC(=O)c3cnccn3)c2O[C@@H]1CN(C)Cc1ccc(Oc2ccccc2)cc1 -3.4%
COc1ccc(S(=O)(=O)N(C)C[C@@H]2Oc3c(NC(=O)NC(C)C)cccc3C(=O)N([C@@H](C)CO)C[C@@H]2C)cc1 -6.46%
CC(C)(C)[S@@](=O)N1Cc2cc(C(=O)O)nc(-c3cccc(-c4cccc(F)c4)c3)c2[C@H]1CCO 41.4%
C[C@H](CO)N1C[C@H](C)[C@@H](CN(C)CC2CCCCC2)Oc2ccc(NS(=O)(=O)c3cccs3)cc2CC1=O -7.92%
COc1cccc(CN(C)C[C@H]2OCc3ccccc3-c3c(n(C)c4ccccc34)C(=O)N([C@@H](C)CO)C[C@@H]2C)c1 -62%
O=C(C1CCCC1)N1[C@H](CO)[C@H]2c3ccccc3N(S(=O)(=O)c3ccccc3)C[C@H]21 -20%
CNC[C@H]1Oc2cc(C#Cc3ccccn3)ccc2S(=O)(=O)N([C@H](C)CO)C[C@@H]1C -6.84%
O=C(NCCN1CCCC1)[C@@H]1N[C@@H]2c3ccc(-c4ccccc4)c(=O)n3C[C@@H]2[C@H]1CO -12.1%
CC(C)NC(=O)Nc1ccc2c(c1)C(=O)N([C@@H](C)CO)C[C@H](C)[C@H](CN(C)S(=O)(=O)c1ccc(Cl)cc1)OCCCC[C@H](C)O2 -79.5%
COc1ccc2c3c([nH]c2c1)[C@H](CO)N(C(=O)Nc1ccc(F)cc1)CC31CCN(C(=O)c2ccccn2)CC1 -79.3%
C/C=C/c1cnc2c(c1)C(=O)N([C@@H](C)CO)C[C@H](C)[C@H](CN(C)C(=O)CN1CCOCC1)O2 -2.24%
CC(=O)N(C)C[C@H]1Oc2cc(C#Cc3ccccc3F)ccc2S(=O)(=O)N([C@@H](C)CO)C[C@H]1C -22.1%
COc1ccccc1S(=O)(=O)N1CC[C@@H]2[C@H](CO)Nc3ccc(-c4ccccc4F)cc3[C@@H]21 -2.28%
C[C@@H]1CN([C@@H](C)CO)S(=O)(=O)c2ccc(C#Cc3ccccc3)cc2O[C@@H]1CN(C)C(=O)Nc1ccccc1 -58.2%
C[C@@H]1CCCCO[C@@H](CN(C)C(=O)NC2CCCCC2)[C@H](C)CN([C@@H](C)CO)C(=O)c2cc(NC(=O)Nc3ccc(F)cc3)ccc2O1 7.58%
O=C1CN(S(=O)(=O)c2ccccc2)C[C@H]2[C@H](c3ccc(C4=CCCC4)cc3)[C@@H](CO)N12 5.25%
C[C@@H]1CN([C@H](C)CO)C(=O)c2c(c3ccccc3n2C)-c2ccccc2CO[C@H]1CN(C)S(=O)(=O)c1ccccc1F -58.8%
Cc1ccc(S(=O)(=O)Nc2ccc3c(c2)C(=O)N([C@H](C)CO)C[C@@H](C)[C@H](CN(C)Cc2ccccc2)OCCCC[C@H](C)O3)cc1 -43.7%

Activity change, active:
CCCN(C)C[C@@H]1Oc2cc(-c3cccc(C#N)c3)ccc2S(=O)(=O)N([C@@H](C)CO)C[C@@H]1C -82.2%
COc1ccc2c3c(n(C)c2c1)[C@H](CO)N(Cc1ccccc1Cl)CC31CN(C(=O)CN(C)C)C1 -83.6%
C[C@@H]1CN([C@@H](C)CO)C(=O)c2cccc(NC(=O)CCCCCC(=O)Nc3ccccc3N)c2O[C@H]1CN(C)C(=O)Nc1cccc2ccccc12 -86.4%
CC(C)NC(=O)N(C)C[C@H]1Oc2cc(-c3cncnc3)ccc2S(=O)(=O)N([C@@H](C)CO)C[C@H]1C -83.1%
C[C@H]1CN([C@@H](C)CO)C(=O)Cc2cc(NS(=O)(=O)c3ccccc3)ccc2O[C@@H]1CN(C)Cc1ccc(C(=O)Nc2ccccc2N)cc1 -81.4%
COc1cccc(C#Cc2ccc([C@H]3[C@@H](CO)N(C(=O)c4ccccn4)[C@H]3C#N)cc2)c1 -92%
C[C@@H]1CCCCO[C@H](CN(C)C(=O)Nc2cccc3ccccc23)[C@@H](C)CN([C@@H](C)CO)C(=O)c2cc(NC(=O)Nc3ccc(F)cc3)ccc2O1 -88.2%
C[C@@H]1CN([C@@H](C)CO)S(=O)(=O)c2ccc(C#Cc3ccccc3)cc2O[C@@H]1CN(C)C(=O)C1CC1 -82.5%
